Experiment in all cases: DAPPL (digital affinity profiling via proximity ligation, sequencing); 10 mM Tris-HCl pH 7.5, 50 mM NaCl, 1 mM DTT, 4% glycerol, room temperature, 30 min; GST-TFs on glutathione beads, 16-mer random dsDNA library, 0.1% formaldehyde crosslink after washing; high values mean tight binding
Conditions in all cases: protein: recombinant; tags: N-terminal GST; dsDNA, one strand shown

For test [1], the target named is T1, ERF (Homo sapiens, UniProt P50548 1-548).
T1 sequence: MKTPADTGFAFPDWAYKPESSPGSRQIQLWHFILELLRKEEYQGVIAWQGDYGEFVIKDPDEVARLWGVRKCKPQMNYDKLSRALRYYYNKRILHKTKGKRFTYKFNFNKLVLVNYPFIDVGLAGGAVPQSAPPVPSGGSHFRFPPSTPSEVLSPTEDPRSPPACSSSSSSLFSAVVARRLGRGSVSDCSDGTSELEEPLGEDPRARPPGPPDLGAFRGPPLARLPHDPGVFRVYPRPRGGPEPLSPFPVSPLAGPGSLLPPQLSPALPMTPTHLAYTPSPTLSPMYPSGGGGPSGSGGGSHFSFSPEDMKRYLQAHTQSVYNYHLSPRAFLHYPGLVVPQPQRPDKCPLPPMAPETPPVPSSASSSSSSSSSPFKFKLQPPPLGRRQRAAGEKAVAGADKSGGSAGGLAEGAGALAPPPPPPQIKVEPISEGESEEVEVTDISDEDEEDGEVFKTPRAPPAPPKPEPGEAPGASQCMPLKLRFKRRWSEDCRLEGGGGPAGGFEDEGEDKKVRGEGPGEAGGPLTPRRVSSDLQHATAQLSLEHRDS
The method, boiled down:
(§1)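 Beads coated with glutathione captured GST-fused human transcription factors that had been expressed in yeast, and the factors were then given DNA barcodes and pooled with a tag-only sample. The pools were incubated with 200 nmole of a random double-stranded 16-mer DNA library in Tris/NaCl/DTT/glycerol buffer for 30 min at room temperature, washed, crosslinked with 0.1% formaldehyde and proximity-ligated with BsaI/T4 ligase at 37 °C for 1 h. PCR amplification and Illumina NextSeq500 sequencing came last. Binding signal is each hexamer's read frequency for a factor divided by its frequency for the tag-only sample.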

The target in test [2] is T2, ETV3L (Homo sapiens, UniProt Q6ZN32 1-361).
T2 sequence: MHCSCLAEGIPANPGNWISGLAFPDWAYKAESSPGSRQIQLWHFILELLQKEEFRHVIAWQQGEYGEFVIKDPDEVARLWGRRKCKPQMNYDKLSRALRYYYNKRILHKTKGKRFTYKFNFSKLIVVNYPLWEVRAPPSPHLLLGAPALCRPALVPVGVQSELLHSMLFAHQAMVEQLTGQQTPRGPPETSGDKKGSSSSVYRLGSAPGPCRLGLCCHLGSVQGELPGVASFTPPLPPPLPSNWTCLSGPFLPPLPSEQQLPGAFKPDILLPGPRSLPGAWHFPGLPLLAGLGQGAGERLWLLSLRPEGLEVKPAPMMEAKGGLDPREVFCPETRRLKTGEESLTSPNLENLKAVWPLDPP
An outline of the steps:
as §1

For test [3], the target named is T3, ETS2 (Homo sapiens, UniProt P15036 1-469).
T3 sequence: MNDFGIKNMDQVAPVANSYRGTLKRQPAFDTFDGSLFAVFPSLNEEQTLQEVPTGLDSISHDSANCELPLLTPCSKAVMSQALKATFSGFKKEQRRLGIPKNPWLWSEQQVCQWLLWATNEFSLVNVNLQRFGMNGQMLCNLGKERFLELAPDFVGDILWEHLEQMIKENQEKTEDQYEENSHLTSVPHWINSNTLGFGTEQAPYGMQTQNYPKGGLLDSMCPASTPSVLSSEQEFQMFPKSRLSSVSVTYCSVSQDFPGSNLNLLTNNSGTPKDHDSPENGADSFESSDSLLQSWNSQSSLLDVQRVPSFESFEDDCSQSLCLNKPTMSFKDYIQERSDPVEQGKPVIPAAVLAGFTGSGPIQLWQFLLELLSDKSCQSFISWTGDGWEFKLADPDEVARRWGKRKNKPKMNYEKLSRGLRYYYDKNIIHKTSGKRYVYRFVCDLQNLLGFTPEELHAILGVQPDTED
An outline of the steps:
as §1

In test [4] the target is T4, SPDEF (Homo sapiens, UniProt O95238 1-335).
T4 sequence: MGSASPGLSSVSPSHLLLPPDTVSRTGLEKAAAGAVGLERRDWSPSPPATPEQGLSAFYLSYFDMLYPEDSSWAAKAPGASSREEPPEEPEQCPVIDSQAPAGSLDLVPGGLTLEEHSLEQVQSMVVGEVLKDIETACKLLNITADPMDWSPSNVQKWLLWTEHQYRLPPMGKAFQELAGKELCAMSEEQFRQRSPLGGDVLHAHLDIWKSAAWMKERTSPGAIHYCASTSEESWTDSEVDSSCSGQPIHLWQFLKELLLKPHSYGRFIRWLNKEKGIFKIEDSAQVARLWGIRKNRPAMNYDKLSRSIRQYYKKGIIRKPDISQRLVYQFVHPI
An outline of the steps: as §1

In test [5] the target is T5, ETV7 (Homo sapiens, UniProt Q9Y603 1-341).
T5 sequence: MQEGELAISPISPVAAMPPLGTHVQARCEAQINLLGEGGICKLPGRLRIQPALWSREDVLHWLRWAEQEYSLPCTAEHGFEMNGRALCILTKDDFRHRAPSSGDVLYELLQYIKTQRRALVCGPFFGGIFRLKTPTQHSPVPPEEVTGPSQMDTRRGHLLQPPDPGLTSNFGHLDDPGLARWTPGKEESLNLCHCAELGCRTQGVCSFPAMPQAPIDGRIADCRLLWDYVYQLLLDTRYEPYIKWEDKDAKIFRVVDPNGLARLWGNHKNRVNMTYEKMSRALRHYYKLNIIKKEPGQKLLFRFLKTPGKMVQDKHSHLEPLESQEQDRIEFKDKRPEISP
An outline of the steps: as §1

In test [6] the target is T6, ELF5 (Homo sapiens, UniProt Q9UKW6-2 1-255).
T6 sequence: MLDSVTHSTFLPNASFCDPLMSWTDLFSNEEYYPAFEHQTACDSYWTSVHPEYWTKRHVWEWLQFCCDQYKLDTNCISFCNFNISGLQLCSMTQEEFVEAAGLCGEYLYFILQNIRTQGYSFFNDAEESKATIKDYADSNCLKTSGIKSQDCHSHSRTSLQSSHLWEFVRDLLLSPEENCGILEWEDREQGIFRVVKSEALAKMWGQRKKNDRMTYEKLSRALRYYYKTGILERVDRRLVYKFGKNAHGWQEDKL
The method, boiled down:
as §1

For test [7], the target named is T7, ETV3 (Homo sapiens, UniProt P41162-2 1-143).
T7 sequence: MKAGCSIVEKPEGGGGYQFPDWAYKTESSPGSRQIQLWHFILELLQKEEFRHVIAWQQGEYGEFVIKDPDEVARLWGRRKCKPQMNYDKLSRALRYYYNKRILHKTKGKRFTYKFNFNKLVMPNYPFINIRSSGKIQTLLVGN
The method, boiled down:
as §1

Test [8] concerns the target ETV6 (Homo sapiens, UniProt P41212 1-452). An outline of the steps:
as §1

ETV6, sequence (P41212 whole entry): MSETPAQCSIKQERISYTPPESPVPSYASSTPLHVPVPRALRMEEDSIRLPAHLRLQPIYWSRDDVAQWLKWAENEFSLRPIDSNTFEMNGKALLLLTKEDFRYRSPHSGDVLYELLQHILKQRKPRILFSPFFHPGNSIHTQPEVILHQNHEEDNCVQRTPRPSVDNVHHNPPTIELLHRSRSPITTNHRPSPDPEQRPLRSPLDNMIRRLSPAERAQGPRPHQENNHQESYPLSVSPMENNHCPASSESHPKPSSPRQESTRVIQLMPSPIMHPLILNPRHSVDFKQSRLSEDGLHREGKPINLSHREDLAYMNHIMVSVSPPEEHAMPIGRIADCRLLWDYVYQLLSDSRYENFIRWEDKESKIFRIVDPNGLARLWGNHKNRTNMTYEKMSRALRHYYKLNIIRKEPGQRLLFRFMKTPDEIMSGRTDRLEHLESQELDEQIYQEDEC

In the case of CGGATA, the binding signal was 1.17 fold enrichment (6-mer frequency, TF over GST control) in test [1]; 1.13 fold enrichment (6-mer frequency, TF over GST control) in test [2]; 1.3 fold enrichment (6-mer frequency, TF over GST control) in test [3]; 1.93 fold enrichment (6-mer frequency, TF over GST control) in test [4]; 1.09 fold enrichment (6-mer frequency, TF over GST control) in test [5]; 1.37 fold enrichment (6-mer frequency, TF over GST control) in test [6]. Further, the binding signal in test [7] is 1.33 fold enrichment (6-mer frequency, TF over GST control); in test [8], 1.21 fold enrichment (6-mer frequency, TF over GST control).

For CCCTGG, the binding signal in test [1] was 1.24 fold enrichment (6-mer frequency, TF over GST control); in test [2] it was 1.16 fold enrichment (6-mer frequency, TF over GST control); in test [3] it was 1.06 fold enrichment (6-mer frequency, TF over GST control); in test [4], 1.02 fold enrichment (6-mer frequency, TF over GST control); in test [5] it was 1.26 fold enrichment (6-mer frequency, TF over GST control); in test [6] it was 1.06 fold enrichment (6-mer frequency, TF over GST control). Moreover, the binding signal in test [7] is 1.13 fold enrichment (6-mer frequency, TF over GST control); in test [8], 1.05 fold enrichment (6-mer frequency, TF over GST control).

With CCTGCC, the binding signal in test [1] is 1.3 fold enrichment (6-mer frequency, TF over GST control); in test [2], 1.24 fold enrichment (6-mer frequency, TF over GST control); in test [3] it was 1.23 fold enrichment (6-mer frequency, TF over GST control); in test [4], 1.31 fold enrichment (6-mer frequency, TF over GST control); in test [5], 1.33 fold enrichment (6-mer frequency, TF over GST control); in test [6], 1.35 fold enrichment (6-mer frequency, TF over GST control). Moreover, the binding signal is 1.28 fold enrichment (6-mer frequency, TF over GST control) in test [7] and 1.36 fold enrichment (6-mer frequency, TF over GST control) in test [8].

Turning to CGATAA, the binding signal in test [1] is 1.11 fold enrichment (6-mer frequency, TF over GST control); in test [2], 1.09 fold enrichment (6-mer frequency, TF over GST control); in test [3] it was 1.14 fold enrichment (6-mer frequency, TF over GST control); in test [4], 1.02 fold enrichment (6-mer frequency, TF over GST control); in test [5], 1.08 fold enrichment (6-mer frequency, TF over GST control); in test [6] it was 1.03 fold enrichment (6-mer frequency, TF over GST control). Besides, the binding signal in test [7] is 1.06 fold enrichment (6-mer frequency, TF over GST control); in test [8] it was 1.09 fold enrichment (6-mer frequency, TF over GST control).

Take GCCTCC: the binding signal is 1.39 fold enrichment (6-mer frequency, TF over GST control) in test [1]; 1.27 fold enrichment (6-mer frequency, TF over GST control) in test [2]; 1.27 fold enrichment (6-mer frequency, TF over GST control) in test [3]; 1.3 fold enrichment (6-mer frequency, TF over GST control) in test [4]; 1.29 fold enrichment (6-mer frequency, TF over GST control) in test [5]; 1.29 fold enrichment (6-mer frequency, TF over GST control) in test [6]. The binding signal in test [7] was 1.24 fold enrichment (6-mer frequency, TF over GST control); in test [8], 1.16 fold enrichment (6-mer frequency, TF over GST control).

For the sequence GATGAA, the binding signal in test [1] was 1.17 fold enrichment (6-mer frequency, TF over GST control); in test [2], 1.25 fold enrichment (6-mer frequency, TF over GST control); in test [3], 1.19 fold enrichment (6-mer frequency, TF over GST control); in test [4], 1.15 fold enrichment (6-mer frequency, TF over GST control); in test [5] it was 1.24 fold enrichment (6-mer frequency, TF over GST control); in test [6], 1.17 fold enrichment (6-mer frequency, TF over GST control). For the same sequence, the binding signal in test [7] was 1.11 fold enrichment (6-mer frequency, TF over GST control); in test [8], 1.18 fold enrichment (6-mer frequency, TF over GST control).

Regarding GCATCC, the binding signal in test [1] was 1.43 fold enrichment (6-mer frequency, TF over GST control); in test [2], 1.56 fold enrichment (6-mer frequency, TF over GST control); in test [3], 1.61 fold enrichment (6-mer frequency, TF over GST control); in test [4], 2.71 fold enrichment (6-mer frequency, TF over GST control); in test [5] it was 1.43 fold enrichment (6-mer frequency, TF over GST control); in test [6] it was 1.64 fold enrichment (6-mer frequency, TF over GST control). Further, the binding signal in test [7] was 1.62 fold enrichment (6-mer frequency, TF over GST control); in test [8], 1.57 fold enrichment (6-mer frequency, TF over GST control).

Regarding TGCACG, the binding signal in test [1] was 1.11 fold enrichment (6-mer frequency, TF over GST control); in test [2] it was 1.1 fold enrichment (6-mer frequency, TF over GST control); in test [3], 1.15 fold enrichment (6-mer frequency, TF over GST control); in test [4], 1.11 fold enrichment (6-mer frequency, TF over GST control); in test [5] it was 1.19 fold enrichment (6-mer frequency, TF over GST control); in test [6], 1.02 fold enrichment (6-mer frequency, TF over GST control). Besides, the binding signal in test [7] was 1.13 fold enrichment (6-mer frequency, TF over GST control); in test [8], 1.06 fold enrichment (6-mer frequency, TF over GST control).

Source of the values: paper PMC7862700, “An all-to-all approach to the identification of sequence-specific readers for epigenetic DNA modifications on cytosine”.
